AHR act – AHR activators, primary screen, cell-based, luminescence, luciferase reporter, human; AHR-responsive luciferase reporter cells; activation, % at 5 µM; 320,000 tested, 2.5% active; in the data active = activation above about 47%
Target sequence (P35869 whole entry, looked up): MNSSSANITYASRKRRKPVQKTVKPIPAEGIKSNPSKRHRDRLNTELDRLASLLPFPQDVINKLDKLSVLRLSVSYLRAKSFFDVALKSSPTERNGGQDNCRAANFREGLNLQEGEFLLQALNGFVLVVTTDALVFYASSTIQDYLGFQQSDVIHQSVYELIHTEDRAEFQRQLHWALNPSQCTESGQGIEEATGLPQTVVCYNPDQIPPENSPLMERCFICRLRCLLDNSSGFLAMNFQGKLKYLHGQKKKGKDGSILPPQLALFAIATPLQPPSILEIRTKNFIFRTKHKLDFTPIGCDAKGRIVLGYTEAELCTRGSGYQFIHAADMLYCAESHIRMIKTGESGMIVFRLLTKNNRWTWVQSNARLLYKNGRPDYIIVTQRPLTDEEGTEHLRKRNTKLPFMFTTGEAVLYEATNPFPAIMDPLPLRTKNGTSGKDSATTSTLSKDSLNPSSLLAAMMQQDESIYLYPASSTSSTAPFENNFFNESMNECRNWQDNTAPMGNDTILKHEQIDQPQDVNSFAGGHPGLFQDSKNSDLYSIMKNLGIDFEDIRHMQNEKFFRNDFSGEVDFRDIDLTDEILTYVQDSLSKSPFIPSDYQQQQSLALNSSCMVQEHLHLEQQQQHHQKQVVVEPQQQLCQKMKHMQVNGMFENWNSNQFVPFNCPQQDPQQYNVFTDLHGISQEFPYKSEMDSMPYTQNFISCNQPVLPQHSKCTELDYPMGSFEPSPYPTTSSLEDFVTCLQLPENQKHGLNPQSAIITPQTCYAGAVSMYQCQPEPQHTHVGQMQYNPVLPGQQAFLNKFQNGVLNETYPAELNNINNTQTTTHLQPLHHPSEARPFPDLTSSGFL
HSF1 activator – HSF-1 activators, primary screen, NIH3T3-HGL cells, MG132 stress, luminescence, single point; AID 504408, 2011; NIH3T3-HGL HSF-1 luciferase reporter, 8 h; 100% = twice DMSO control signal; activation, % at 9 µM; 300,000 tested, 1.7% active;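 active = mean replicate activation of at least 50% with a set share of replicates each reaching 50%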
NR0B1 inh – DAX1 (NR0B1) inhibitors, primary screen, cell-based, HEK293, Gal4-DAX1, luciferase luminescence; Nuclear receptor subfamily 0 group B member 1 (Homo sapiens), P51843; HEK293 Gal4-DAX1 luciferase reporter; inhibition, % at 6.75 µM; 340,000 tested, 0.99% active;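 active = inhibition above the mean over all tested compounds plus 3 SD, cut at about 4.2% in these data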;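 also: inhibition shows as a rise in luminescence from relieved DAX1 repression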
HSF1 inh – HSF1 inhibitors in luciferase reporter cells, primary screen, cell-based, NIH3T3, luminescence; NIH3T3-HGL HSE-luciferase, MG132-induced, luminescence 8 h; stronger effect = lower value; activity change, negative = inhibition, % at 7.5 µM (by protocol); 300,000 tested, 0.77% active; AID 2098, 2009;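 active = more than half of replicate wells show activity change below -50%, luminescence cut by over half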;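 also: luciferase reports HSF-1 transcriptional activity via heat shock element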
HSP90 refold inh – HSP90 inhibitors, primary screen, cell lysate, luminescence; Rabbit reticulocyte lysate, luciferase refolding luminescence, 3 h; Heat shock protein HSP 90 (rabbit reticulocyte lysate; luciferase refolding); 290,000 tested, 0.91% active; inhibition, % at 5.6 µM; AID 1789, 2009;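 active = inhibition above the screen-wide mean plus 3 SD, computed separately per campaign, cut at about 16% in these data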;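 also: inhibitors lower the luminescence because luciferase stays unfolded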
GAA850 FXN act – FXN promoter activators, primary screen, cell-based, luciferase luminescence, HEK293 lucGAA850 | AID 540364, 2011 | HEK293 lucGAA850 FXN promoter luciferase reporter, 24 h; percent of 10 µM SAHA response | 360,000 tested, 0.56% active | activation, % at 6 µM;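 active = activation above the average of all compounds screened plus 3 SD, cutoff fixed separately per campaign, cut at about 7.5% in these data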
HSP90 inh confirm – HSP90 inhibitors, confirmation, cell lysate, luminescence; rabbit reticulocyte lysate, luciferase refolding luminescence, 3 h; inhibition, % at 5.9 µM; shares compounds with HSP90 refold inh; 2,300 tested, 64% active; in the data active = inhibition above about 18%
luciferase ctr – firefly luciferase inhibitors, HSP90 counter-screen, confirmation, artefact control for HSP90 inhibitor project, biochemical, luminescence, triplicate; 2,300 tested, 48% active; AID 1847, 2009; purified native firefly luciferase; inhibition, % at 5.9 µM; shares compounds with HSP90 refold inh;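 active = inhibition above the mean inhibition of all tested sample wells plus 3 SD, cut at about 10% in these data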
Hits are given with their value; i = inactive; ? = inconclusive; nt = not tested or not shown. The list is not random: actives were taken first. Their share in the collection is about 5.9%.

SMILES	AHR act	HSF1 activator	NR0B1 inh	HSF1 inh	HSP90 refold inh	GAA850 FXN act	HSP90 inh confirm	luciferase ctr
O=[N+]([O-])c1ccc(O)c(Nc2ncnc3ccccc23)c1	i	i	i	i	i	i	nt	nt
COc1ccc(-c2cn3cc(C(=O)NN)ccc3n2)cc1	55	i	i	i	43	i	24	i
CC(C)c1ccc(OCc2ccc(C(=O)N3CCCC3)o2)cc1	i	i	i	i	17.0	i	24.4	i
NNC(=S)Nc1ccccc1Cl	i	i	i	-53.5	45.3	i	26.7	i
Cc1ccccc1OCCC(=O)Nc1ccc(S(=O)(=O)N(C)C2CCN(C)CC2)cc1	i	i	i	i	nt	i	nt	nt
O=C(N/N=C/C=C\c1ccccc1[N+](=O)[O-])c1cccnc1	i	i	i	i	i	i	nt	nt
Cc1cc(NC(=O)COC(=O)CCn2c(C)csc2=O)c([N+](=O)[O-])cc1C	nt	nt	i	nt	nt	i	nt	nt
O=C(CNc1n[nH]c(=O)[nH]c1=O)N/N=C/C1CC=CCC1 (stereo not given)	i	i	i	i	i	i	nt	nt
Cc1ccc(NC(=O)C2(C)CCN2C(=O)C2CCCCC2)cc1C (stereo not given)	nt	nt	nt	nt	nt	i	nt	nt
COc1ccc(/C=N/NC(=O)c2cccnc2)cc1	i	i	i	i	i	i	nt	nt
O=C(Nc1ccc2c(c1)OCCO2)c1cc2ccccc2o1	i	61	i	i	24	i	39	26
CSc1ccc(Cl)c(C(=O)N2CCN(c3ncccn3)CC2)c1	i	nt	i	nt	nt	i	nt	nt
CCSc1ccc2nnc(-c3ccc(F)cc3)n2n1	i	i	i	i	88	i	i	i
COc1ccccc1C(=O)COC(=O)CNC(=O)c1ccc(Br)o1	i	i	i	i	nt	i	nt	nt
O=C(NCCc1ccccc1)C1CCC(CNc2c(N3CCCCC3)c(=O)c2=O)CC1 (stereo not given)	i	i	i	i	i	i	nt	nt
CCc1nc(SC)[nH]c(=O)c1C	i	i	i	i	i	i	nt	nt
CCN(CC)CCn1c(=S)[nH]c2ccc(Cl)cc2c1=O	i	i	i	i	45	i	i	i
CCn1c(=O)c2cc(C(=O)N(C)c3ccc(OC)cc3OC)sc2c2ccccc21	i	i	i	i	23	i	i	i
C/C(=N\Nc1ccc(Cl)c(C(=O)O)c1)c1ccc(N2CCOCC2)cc1	i	i	i	i	18	i	i	i
CC(C)(C)NC(=O)NC(=O)COc1ccccc1C#N	i	i	5.1	i	18	i	i	i
CS(=O)(=O)c1ccc2nc(NC(=O)Nc3ccccc3F)sc2c1	i	i	7.3	i	18	i	18	i
COCCn1c(C)cc(C(=O)CSc2nnc(C)s2)c1C	i	i	i	-56	48	i	80	72
COC(=O)c1c(NC(=O)c2nc3ccccc3s2)sc2c1CCN(C(C)=O)C2	i	nt	i	nt	i	i	nt	nt
Cc1ccc(NC(=O)CNc2cccc(Br)c2)cc1S(=O)(=O)N1CCOCC1	i	nt	i	nt	nt	i	nt	nt
CC(C)n1cc(/C=N/Nc2ccc(C(=O)O)cc2)c2ccccc21	i	i	i	-81.9	62.6	i	70.6	61.7
SMILES	AHR act	HSF1 activator	NR0B1 inh	HSF1 inh	HSP90 refold inh	GAA850 FXN act	HSP90 inh confirm	luciferase ctr
O=C(O)c1ccc(NC2=C/C(=N/S(=O)(=O)c3ccccc3)c3ccccc3C2=O)cc1	nt	nt	i	nt	86.2	i	92.5	i
Cc1cccc(N=C2NN=C(c3ccc4c(c3)OCCO4)CS2)c1	i	i	i	?	28	i	40	34
O=C(CCc1nc2ccccc2c(=O)[nH]1)Nc1nnc(SCc2ccccc2F)s1	i	nt	i	nt	nt	i	nt	nt
CN1C[C@@H]2C(c3ccc(C(F)(F)F)cc3)C3(c4ccc(C#N)cc4)CC2(C3)[C@H]1c1ccccc1 (stereo not given in full)	i	i	i	i	nt	i	nt	nt
Cc1ccc(-c2nc3cc(Cl)ccc3o2)cc1	i	i	i	i	i	i	nt	nt
Cc1nc(C)c(C(=O)Nc2nc3c(C)cccc3s2)o1	i	i	i	i	i	i	nt	nt

High-throughput results from PubChem BioAssay.
